Compounds with a hit are over-represented: about 5.2% of the library has one in this group of screens.
GRIN3A LBD mod: modulates the human NR3A ligand-binding domain; Tm shift relative to glycine control, % at 25 µM; 340,000 compounds, 2.5% hits; NR3A LBD differential scanning fluorimetry, Tm shift; 0% = protein alone, 100% = glycine-bound protein;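 active = melting temperature shift of at least 10% of the positive control shift, at one fixed dose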
SKN-1 block: C. elegans SKN-1 inhibition | C. elegans VP596 Pgst-4::GFP/RFP ratio, acrylamide-induced, 24 h | inhibition, % at 21.8 µM | 360,000 compounds, 0.49% hits;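 active = interference check ratio from 0.5 to 1.5 plus GFP to RFP signal ratio inhibition reaching or exceeding a fixed threshold, cut at about 30% in these data, passing the limit was not always enough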
SMARCA2 act: activators of SMARCA2 function | MG213 cells, MMTV-luciferase reporter, dexamethasone, overnight | activation, % at 9.1 µM | 370,000 compounds, 1% hits; in the data active = activation above about 7.8%
esBAF inh: SWI/SNF esBAF complex inhibition. mouse ES cells, Bmi1-luciferase knock-in reporter, 24 h; 100% = twice the neutral-well signal. reporter increase, % at 12.5 µM. 350,000 compounds, 2% hits; in the data active = activation above about 40%;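 also: a rise in the Bmi1 reporter signal indicates esBAF inhibition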
NadD block: NadD (S. aureus) enzyme inhibition. purified NadD enzyme, colorimetric absorbance read-out. 360,000 compounds, 0.78% hits. inhibition, % at 20 µM; in the data active = inhibition above about 26%
Vif inh: HIV Vif inhibition | inhibition, % at 7.49 µM | HEK293T cells, Vif self-association by quenched fluorescence, imaging, 24 h | 340,000 compounds, 0.35% hits; in the data active = inhibition above about 50%, passing the limit was not always enough
Of the large screens only hits and unclear results are named; the others gave an inactive call.

O=C(c1ccc2oc(Cc3ccc(Cl)cc3)nc2c1)N1CCCCC1CCO (stereo not given)	GRIN3A LBD mod 10
CC(C)(C)NC(=O)NC(=O)COC(=O)c1cccc(NS(=O)(=O)c2ccc(F)c(F)c2)c1	none (no result: esBAF inh)
O=C(N[C@@H]1C=C[C@H](CC(=O)N2CCOCC2)O[C@H]1CO)c1ccc2c(c1)OCO2	none (no result: GRIN3A LBD mod, SKN-1 block, SMARCA2 act, NadD block, Vif inh)
COc1ccc(N=Nc2ccc3ccccc3c2)c(O)c1	SKN-1 block 33, Vif inh inconclusive
Cc1nc(-c2ccc(Cl)cc2)sc1C1(C)CC(c2cccc(Cl)c2)=NO1 (stereo not given)	none
COc1cccc(NC(=O)Nc2ccccc2Br)c1	esBAF inh 59
COC(=O)Cn1c(=NC(=O)C(C)C)sc2c(C)cc(C)cc21	GRIN3A LBD mod 20
CCCC#Cc1cnc2c(c1)C(=O)N([C@H](C)CO)C[C@H](C)[C@H](CN(C)Cc1ccncc1)O2	none (no result: GRIN3A LBD mod, SKN-1 block, SMARCA2 act, NadD block, Vif inh)
Cc1cccc(NC(=O)CN2C(=O)N/C(=C\c3ccc(N4CCOCC4)cc3)C2=O)c1	esBAF inh 59
COc1cccc(S(=O)(=O)N(C)C[C@@H]2Oc3cc(C#CCC(C)C)ccc3S(=O)(=O)N([C@@H](C)CO)C[C@H]2C)c1	none (no result: GRIN3A LBD mod, SKN-1 block, SMARCA2 act, NadD block, Vif inh)
Cn1c(C(=O)NCCc2c[nH]c3ccccc23)cc2sccc21	GRIN3A LBD mod 16, esBAF inh 74
Cc1nc2ccccc2c(=O)n1/N=C/c1ccccc1Cl	SKN-1 block 37.9
O=C(O)C[C@H]1CC[C@H](NC(=O)Nc2cc(F)ccc2F)[C@@H](CO)O1	none (no result: GRIN3A LBD mod, SKN-1 block, SMARCA2 act, NadD block, Vif inh)
COc1ccccc1-c1ccc(NC2CCCC2)nn1	esBAF inh 63.4
C[C@@H](NC(=O)[C@@H]1[C@@H](CO)[C@@H]2Cn3c(cccc3=O)[C@H]1N2C(=O)C1CCCC1)c1ccccc1	none (no result: GRIN3A LBD mod, SKN-1 block, SMARCA2 act, NadD block, Vif inh)
CCOc1cccc(-c2c(C(=O)N/N=C(\C)c3ccccn3)nnn2-c2nonc2N)c1	GRIN3A LBD mod 30.6
Cc1ccc(N2C(=O)CC(N3CCN(c4ccccn4)CC3)C2=O)cc1 (stereo not given)	none (no result: esBAF inh)
COc1ccc(/C=C/c2nc3cc(-c4ccccc4)ccc3o2)cc1O	GRIN3A LBD mod 17 (no result: esBAF inh)
Cc1ccc(NC(=O)CNC(=O)c2ccco2)cc1	esBAF inh 42
CCOC(=O)c1sc(NC(=O)c2ccc(CC)s2)nc1C	esBAF inh 50.9
CC1CCC(NC(=O)c2cc3ccccc3cc2O)CC1 (stereo not given)	esBAF inh 77
CCN(CC)S(=O)(=O)c1ccc(NC(=O)COC(=O)c2cc(S(=O)(=O)Nc3ccc(OC)cc3)ccc2O)cc1	GRIN3A LBD mod 21 (no result: esBAF inh)
COc1ccc(C(=O)COc2ccc(NC(C)=O)cc2)cc1	GRIN3A LBD mod 12.8
CN(C)c1ccc(N=Nc2ccc3ncccc3c2)cc1	SKN-1 block 59
Cc1ccc(Nc2ncc3c(n2)CC(c2ccco2)CC3=O)c(C)c1 (stereo not given)	esBAF inh 54
O=C(c1cc2cc(Br)ccc2o1)N1CCCCC1	esBAF inh 48.7
Cc1ccccc1S(=O)(=O)N1C[C@H](O)COC[C@@H]2O[C@H](CC(=O)NCCc3ccccc3)CC[C@H]21	none (no result: GRIN3A LBD mod, SKN-1 block, SMARCA2 act, NadD block, Vif inh)
CCCc1cc(=O)oc2cc(OC(C)C(=O)NCCCn3ccnc3)ccc12 (stereo not given)	SMARCA2 act 7.9, Vif inh inconclusive
Cc1ccnc(NC(=O)CC(NC(=O)c2ccccc2Cl)c2ccccc2)c1 (stereo not given)	esBAF inh 52
C[C@@H]1CN([C@H](C)CO)C(=O)c2cc(NS(=O)(=O)c3ccc(Cl)cc3)ccc2O[C@@H](C)CCCCO[C@@H]1CN(C)Cc1ccc(C(=O)O)cc1	none (no result: GRIN3A LBD mod, SKN-1 block, SMARCA2 act, NadD block, Vif inh)
O=C(Nc1ccc(Cl)c(Cl)c1)N[C@H]1CC[C@@H](CCNC(=O)c2ccc(F)cc2)O[C@@H]1CO	none (no result: GRIN3A LBD mod, SKN-1 block, SMARCA2 act, NadD block, Vif inh)
CC(C)Nc1nc(-c2ccccc2F)c2sc(-c3ccccc3)cc2n1	none (no result: GRIN3A LBD mod)
COc1ccc(NC(=O)N(C)C[C@H]2Oc3ccc(NS(=O)(=O)c4c(C)noc4C)cc3CC(=O)N([C@H](C)CO)C[C@H]2C)cc1	none (no result: GRIN3A LBD mod, SKN-1 block, SMARCA2 act, NadD block, Vif inh)
C[C@H](CO)N1C[C@H](C)[C@@H](CN(C)C(=O)CC2CC2)Oc2cc(-c3ccccc3)ccc2S1(=O)=O	none (no result: GRIN3A LBD mod, SKN-1 block, SMARCA2 act, NadD block, Vif inh)
Cc1ccc(NC(=O)c2nc[nH]c2C(=O)NCCCCNC(=O)c2[nH]cnc2C(=O)Nc2ccc(C)cc2)cc1	GRIN3A LBD mod 13
CN1C(=O)c2cc(NC(=O)c3cnccn3)ccc2OC[C@@H]2O[C@@H](CC(=O)O)CC[C@@H]21	none (no result: GRIN3A LBD mod, SKN-1 block, SMARCA2 act, NadD block, Vif inh)
Oc1cccc(Nc2nc(-c3ccccc3Cl)nc3ccccc23)c1	GRIN3A LBD mod 17 (no result: Vif inh)
COc1ccc(CCNC(=O)CSc2ccc(-c3cccs3)nn2)cc1	GRIN3A LBD mod 29 (no result: esBAF inh)
COc1ccc(N=c2ssnc2Cl)cc1	GRIN3A LBD mod 21.6 (no result: SMARCA2 act)
CCOc1ccc(NC(=O)CCc2c(C)nn(-c3ccc(N4CCCCC4)nn3)c2C)cc1	GRIN3A LBD mod 14.0, esBAF inh 52.4
COC(=O)c1c(C)n(-c2ccccc2)c2ccc(O)cc12	none
CCOP(=O)(OCC)C(NC(=O)Nc1ccc(Cl)c(Cl)c1)c1ccccc1 (stereo not given)	none (no result: esBAF inh)
O=C(NCc1ccncc1)[C@H]1N[C@H]2c3ccc(/C=C/c4ccccc4)c(=O)n3C[C@H]2[C@@H]1CO	none (no result: GRIN3A LBD mod, SKN-1 block, SMARCA2 act, NadD block, Vif inh)
CC(Sc1nnc(Nc2ccccc2)s1)C(=O)Nc1nc(-c2ccccc2)cs1 (stereo not given)	none
COc1ccc(S(=O)(=O)N(C)C[C@H]2Oc3ccc(NS(=O)(=O)c4ccc(F)cc4)cc3CC(=O)N([C@H](C)CO)C[C@H]2C)cc1	none (no result: GRIN3A LBD mod, SKN-1 block, SMARCA2 act, NadD block, Vif inh)
O=C(COC(=O)COc1ccc(Br)cc1)NCCC1=CCCCC1	GRIN3A LBD mod 12 (no result: esBAF inh)
O=C(Nc1nccs1)c1ccccc1Br	none
Cc1ccc2cc(C#N)c(N3CCCN(S(=O)(=O)c4ccccc4)CC3)nc2c1C	GRIN3A LBD mod 11.1
CCCOc1ccc(C(=O)Nc2ccc(NC(=O)c3cccs3)cc2)cc1	GRIN3A LBD mod 13.8
Cc1[nH][nH]c(=O)c1C(c1c(C)[nH][nH]c1=O)c1cn(Cc2ccc(Cl)c(Cl)c2)c2ccccc12	NadD block 37.3 (no result: esBAF inh)
Cc1[nH]c2ccccc2c1C(=O)CSc1nc2ccccc2[nH]1	GRIN3A LBD mod 19
O=C(CSc1ccc(Cl)cc1)Nc1ccc(-c2nc3ccccc3[nH]2)cc1	GRIN3A LBD mod 37 (no result: esBAF inh)
Cc1noc(C)c1NC(=O)N(C)C[C@H]1Oc2c(NS(=O)(=O)c3c(C)noc3C)cccc2C(=O)N([C@@H](C)CO)C[C@H]1C	none (no result: GRIN3A LBD mod, SKN-1 block, SMARCA2 act, NadD block, Vif inh)
NC(=O)N/N=C/c1coc2ccc3ccccc3c2c1=O	none (no result: esBAF inh)
C[C@H]1CN([C@@H](C)CO)C(=O)CCCn2cc(nn2)CO[C@H]1CN(C)C(=O)Nc1ccccc1F	none (no result: GRIN3A LBD mod, SKN-1 block, SMARCA2 act, NadD block, Vif inh)
Cc1csc(NC(=O)Cc2c(F)cccc2Cl)n1	esBAF inh 62
COc1cc(C2Nc3cccc4cccc(c34)N2)cc(OC)c1OC(C)=O	NadD block 43 (no result: esBAF inh)
COc1cc(C(=O)Nc2ccc3c(c2)Cc2cc(NC(=O)c4cc(OC)c(OC)c(OC)c4)ccc2-3)cc(OC)c1OC	GRIN3A LBD mod 24 (no result: esBAF inh)
COc1ccc(OCC(=O)N2CCc3ccccc32)c([N+](=O)[O-])c1	esBAF inh 54.0 (no result: GRIN3A LBD mod)
COc1ccc(C(=O)/C=C(\C)Nc2ccc3c(c2)OCO3)cc1	esBAF inh 62
C[C@@H]1CN([C@H](C)CO)C(=O)c2cccc(NC(=O)C3CC3)c2O[C@H]1CN(C)C(=O)Nc1ccccc1	none (no result: GRIN3A LBD mod, SKN-1 block, SMARCA2 act, NadD block, Vif inh)

Compound activity (PubChem)
